# Results taken from PubChem BioAssay AID2205 (University of Pittsburgh Molecular Library Screening Center, 2009).
# The campaign covered roughly 200,000 compounds. About 1,600 (0.8%) were called active.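 The calls were made as follows: active = plate Z-score above 3 for both tubulin-high and condensed-nucleus cell shares, with cell loss under 80%, at 10 µM; inactive = the rest, inconclusive results apart.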 The sample as a whole holds a higher share of actives than the screen did.
# Test: microtubule stabilizers in HeLa cells, primary screen, imaging, high-content imaging (AID 2205);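 as to % tubulin-high responders: anti alpha tubulin signal scored within the nucleus-defined area of each cell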;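 as to toxicity: 0% = mean cell density of plate MIN control wells and 100% = no cells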
# Conditions: HeLa tubulin immunostaining HCS, 24 h, at 10 µM; % Hoechst-high responders: measured here: nuclear condensation Hoechst responders, stronger effect = higher value; % tubulin-high responders: stronger effect = higher value; toxicity: measured here: cytotoxicity by cell density
Structure (SMILES),% Hoechst-high responders,% tubulin-high responders,toxicity
COc1cc(-n2c(=S)[nH]c3ccc(C)cc3c2=O)c(Cl)cc1Cl,23.7%,12.4% (active),29%
O=C(O)CCn1cc(C=C2C(=O)NC(=S)NC2=O)c(-c2cccc(Br)c2)n1,1.76%,1.65% (inactive),3.44%
CC(Cc1cccs1)NCc1ccc(Cl)cc1 (stereo not given),2.36%,3.24% (inactive),0.83%
Cc1ccc(-c2cc(C(=O)N3CCC4(CC3)OCCO4)no2)cc1,2.17%,2.98% (inactive),5.89%
Cc1cccc(-n2c(C)nc3cc(C(=O)N4CCC5(CC4)OCCO5)ccc32)c1,32.4%,48.1% (active),34.2%
Cc1cccc2c(CCN)c[nH]c12,2.2%,2.61% (inactive),4.06%
O=C(c1cc(-c2ccncc2)nc2ccccc12)N1CCC2(CC1)OCCO2,1.52%,3.12% (inactive),6.16%
C[N+]12CN3CN(CN(C3)C1)C2,0.953%,7.11% (inactive),4.73%
CN1CCN(C(=O)COc2ccc(C(C)(C)C)cc2Br)CC1,1.35%,1.46% (inactive),9.25%
Cc1cc(C)cc(NC(=S)NC2CC3CCCC(C2)N3Cc2cccs2)c1 (stereo not given),1.98%,3.91% (inactive),8.8%
